Data taken from ChEMBL document CHEMBL4513141, “CO-ADD screening of NIH (USA) - Clinical Collection” (2021).
Potency and affinity values are given separately.

tested on: Staphylococcus aureus; settings: Concentration 20 uM; ASSAY_TEST Inhibition of Bacterial Growth; detection method Absorption (OD600); MEDIA CAMHB; plate type 384well; NBS; CORNING #3640; time 18 hr

| SMILES | Inhibition [%] |
| --- | --- |
| CC(C(=O)[O-])c1ccc(CC2CCCC2=O)cc1.[Na+] (stereo unspecified) [LOXOPROFEN SODIUM] | 9.06 |
| CC[C@H](C)C(=O)O[C@H]1C[C@@H](C)C=C2C=C[C@H](C)[C@H](CC[C@@H]3C[C@@H](O)CC(=O)O3)[C@H]21 [LOVASTATIN] | 9.76 |
| COc1cc(C[C@@H](CO)[C@H](CO)Cc2ccc(O)c(OC)c2)ccc1O [(+)-SECOISOLARICIRESINOL] | 14.2 |
| Cn1ccnc1S [METHIMAZOLE] | 17.02 |

tested on: Escherichia coli; settings: Concentration 20 uM; ASSAY_TEST Inhibition of Bacterial Growth; detection method Absorption (OD600); MEDIA CAMHB; plate type 384well; NBS; CORNING #3640; time 18 hr

| SMILES | Inhibition [%] |
| --- | --- |
| Cc1onc(-c2ccccc2)c1-c1ccc(S(N)(=O)=O)cc1 [VALDECOXIB] | 4.49 |
| CC(N/C(=N\C#N)Nc1ccncc1)C(C)(C)C.O (stereo unspecified) | -6.33 |
| Nc1nc(O)c2ncn(CCC(CO)CO)c2n1 [PENCICLOVIR] | 2.89 |
| C#C[C@]1(O)CC[C@H]2[C@@H]3CCc4cc(OC)ccc4[C@H]3CC[C@@]21C [MESTRANOL] | -2.89 |
| COc1ccc(/C=C/C(=O)Nc2ccccc2C(=O)O)cc1OC | -3.33 |
| CCOC(=O)C1=C(C)NC(C)=C(C(=O)OC)C1c1cccc(Cl)c1Cl (stereo unspecified) [FELODIPINE] | 4.41 |
| Cc1cccc(CN2CCN(C(c3ccccc3)c3ccc(Cl)cc3)CC2)c1.Cl.Cl (stereo unspecified) | 2.8 |
| COc1cc(C)nc(-n2nc(C)cc2OC)n1 [EPIRIZOLE] | -0.13 |
| C[C@]12CC[C@@H]3c4ccc(OS(=O)(=O)[O-])cc4CC[C@H]3[C@@H]1CCC2=O.[Na+] [ESTRONE SODIUM SULFATE] | 6.3 |
| Cl.c1ccc2c(c1)CCCC2C1=NCCN1 (stereo unspecified) [TETRAHYDROZOLINE HYDROCHLORIDE] | 7.52 |
| CCCCC1=NC2(CCCC2)C(=O)N1Cc1ccc(-c2ccccc2-c2nnn[nH]2)cc1 [IRBESARTAN] | -3.35 |
| CCN1CCC[C@H]1CNC(=O)c1cc(S(N)(=O)=O)ccc1OC [LEVOSULPIRIDE] | 3.44 |
| C[C@@H]1C[C@H]2[C@@H]3C[C@H](F)C4=CC(=O)C(Cl)=C[C@]4(C)[C@@]3(F)[C@@H](O)C[C@]2(C)[C@@]1(O)C(=O)CO [HALOMETASONE] | 4.02 |
| CCN(CC)CC1CCCCN1CC(=O)N1c2ccccc2C(=O)Nc2cccnc21 (stereo unspecified) [OTENZEPAD] | 5.55 |
| Cc1ncc([N+](=O)[O-])n1CCO [METRONIDAZOLE] | 2.82 |
| CN(C)CCC[C@@]1(c2ccc(F)cc2)OCc2cc(C#N)ccc21.O=C(O)C(=O)O [ESCITALOPRAM OXALATE] | 3.57 |
| CC(C)[N+](C)(CCOC(=O)C1c2ccccc2Oc2ccccc21)C(C)C.[Br-] [PROPANTHELINE BROMIDE] | 4.45 |
| COc1ccccc1OCCNCC(O)COc1cccc2[nH]c3ccccc3c12 (stereo unspecified) [CARVEDILOL] | 6.44 |
| Nc1c2c(nc3c1CCC3)CCCC2 [IPIDACRINE] | 5.57 |

| SMILES | Inhibition [%] |
| --- | --- |
| Nc1nc(N)nc(-c2cc(Cl)ccc2Cl)n1.O=C(O)/C=C\C(=O)O [IRSOGLADINE MALEATE] | 0.86 |
| CC(C[N+](C)(C)C)OC(N)=O.[Cl-] (stereo unspecified) [BETHANECHOL CHLORIDE] | -1.38 |
| CCOC(=O)[C@H](CCc1ccccc1)N[C@H]1CCc2ccccc2N(CC(=O)O)C1=O.Cl [BENAZEPRIL HYDROCHLORIDE] | 0.93 |
| Nc1ccn([C@@H]2O[C@H](CO)[C@@H](O)[C@@H]2O)c(=O)n1 [CYTARABINE] | -2.15 |
| CNCCC=C1c2ccccc2CCc2ccccc21.Cl [NORTRIPTYLINE HYDROCHLORIDE] | 4.29 |
| Cc1ccc(Cl)c(Nc2ccccc2C(=O)[O-])c1Cl.O.[Na+] [MECLOFENAMATE SODIUM] | 2.5 |
| COc1ccccc1N1CCN(CCCNc2cc(=O)n(C)c(=O)n2C)CC1.Cl [URAPIDIL HYDROCHLORIDE] | 0.81 |
| CC(C(O)c1ccc(O)cc1)N1CCC(Cc2ccccc2)CC1.O.O=C(O)C(O)C(O)C(=O)O (stereo unspecified) | -1.84 |
| Nc1ccc2cn[nH]c2c1 | 5.89 |
| COc1ccc(-c2cc(=O)c3c(OC)c(OC)c(OC)c(OC)c3o2)cc1OC [NOBILETIN] | -1.7 |
| CCN(CC)CCNC(=O)c1cc(Cl)c(N)cc1OC.Cl | -6.93 |
| O=c1c(O[C@@H]2O[C@H](CO)[C@@H](O)[C@H](O)[C@H]2O)c(-c2ccc(O)c(O)c2)oc2cc(O)cc(O)c12 [ISOQUERCETIN] | -1.78 |
| CCC[C@@H]1C[C@@H](C(=O)N[C@@H]([C@H]2O[C@H](SC)[C@H](O)[C@@H](O)[C@H]2O)[C@@H](C)O)N(C)C1.Cl.O [LINCOMYCIN HYDROCHLORIDE] | 6.86 |
| Cc1ccsc1C(=CCCN1CCC[C@@H](C(=O)O)C1)c1sccc1C.Cl [TIAGABINE HYDROCHLORIDE] | -1.1 |
| CC(C(=O)[O-])c1ccc(CC2CCCC2=O)cc1.[Na+] (stereo unspecified) [LOXOPROFEN SODIUM] | -0.84 |
| CC[C@H](C)C(=O)O[C@H]1C[C@@H](C)C=C2C=C[C@H](C)[C@H](CC[C@@H]3C[C@@H](O)CC(=O)O3)[C@H]21 [LOVASTATIN] | 0.96 |
| COc1cc(C[C@@H](CO)[C@H](CO)Cc2ccc(O)c(OC)c2)ccc1O [(+)-SECOISOLARICIRESINOL] | -3.86 |
| Cn1ccnc1S [METHIMAZOLE] | 5.86 |
